# Screening results (PubChem)
# HepG2 tox: HepG2 cytotoxicity, counter-screen for TGF-b inhibitors | HepG2 CAGA-GFP viability, ATP luminescence, 18 h | Potency, µM (doses to about 46.1 µM), for inactives: at the highest dose activity change, negative = cytotoxicity, hits mostly cytotoxic | 410,000 compounds, 0.76% hits | AID 588856
#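 HepG2 CAGA-GFP cells (1000/well, DMEM with 1% FBS) received compound, then TGF-beta at 500 pg/mL final, and were incubated 18 hours at 37 degrees C. Viability was read by CellTiter-Glo luminescence. Media-only wells were set as complete cell-killing and DMSO as no toxicity.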
# HT1080 IDH1KD tx: toxicity to HT-1080 IDH1 knockdown cells (counter line) | Potency, µM (highest dose often 46.1 µM), for the others: at the top dose activity, negative = toxicity, actives largely listed as cytotoxic | 360,000 compounds, 2% hits | HT-1080 IDH1 knockdown viability, ATP luminescence, 48 h;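 also: 0% = DMSO wells and -100% = cell-free medium wells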
#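 HT-1080-IDH1KD cells (IDH1 knocked down), 750/well in RPMI with 5% FBS, treated with compound 48 h at 37 degrees C. Viability by CellTiter-Glo luminescence, normalised to DMSO and no-cell wells; concentration-response curves classed.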
# TGFb inhibitor: blocks TGF-b signaling | 410,000 compounds, 1.2% hits | HepG2 CAGA-GFP TGF-b/SMAD3 reporter, GFP fluorescence, 18 h; TGF-beta stimulated, 500 pg/mL final | AID 588855 | Potency, µM (series often up to 46.1 µM), for the others: top-dose activity, negative = inhibition, hits mostly inhibitors; also: % is scaled to controls: 0 for no effect and ±100 for the full control effect; nearly all actives have a fitted effect of over 65% in size
#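 First, reporter cells (HEPG2 CAGA-GFP) rested 2 h at 37 degrees C. Next, compounds were pinned in and TGF-beta added to 500 pg/mL final. After 18 h, GFP was imaged per cell and summed per well.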
# HT1080-NT tox: kills 2HG-producing HT-1080-NT fibrosarcoma cells | HT-1080-NT fibrosarcoma viability, CellTiter-Glo ATP luminescence, 48 h | Potency, µM (titrated, usually from 46.1 µM), for the others: at the top dose activity, negative = less viability, hits mostly cytotoxic | 360,000 compounds, 1.6% hits | AID 686970;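 also: NT is the 2HG producing partner of a matched IDH1 knockdown line; 0% = DMSO-treated cells and -100% = media-only wells without cells; nearly all actives have a fitted effect of over 55% in size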
#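 Toxicity toward the 2HG-producing NT line was scored as %Activity, normalised to DMSO and no-cell wells, from CellTiter-Glo luminescence after 48 hours' treatment.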
# ATXN2 expr inh: inhibitors of ATXN2 expression; HEK-293 ATXN2-luciferase reporter, luminescence, 24 h; Potency, µM (series often up to 57 µM), for inactives: at the highest dose activity change, negative = inhibition, usual class: inhibitors; 360,000 compounds, 0.72% hits; AID 1745845; also: % is scaled to controls: 0 for no effect and ±100 for the full control effect; nearly all actives have a fitted effect of over 55% in size
#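 ATXN2-luciferase reporter cells (luciferase flanked by upstream and downstream ATXN2 gene portions) were treated 24 h at 37 °C with compounds at up to 57 uM. SteadyGlo luminescence gave expression; GF-AFC fluorescence gave viability.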
# ATXN viability: reduces viability in counter-screen for ATXN expression inhibitors; S2 cells (HEK-293 line with an ATXN2-luciferase reporter) viability, CellTiter-Fluor protease fluorescence, 24 h; Potency, µM (doses to about 56.7 µM), actives largely listed as cytotoxic; 400,000 compounds, 0.49% hits; AID 651635; also: nearly all actives have a fitted effect of over 40% in size
# Starred values were filed as active, the others as inactive; i = inactive; u = inconclusive; x = no result given; ! = a repeat was not active. A selection: hits, their analogues and other compounds. The true share with any hit is near 3.8%. Calls follow the shape of the dose curve; as a rule, active = well fitted curve in the direction sought with a large enough effect; inconclusive = small, poorly fitted or top-dose-only effect, or another doubt; inactive = no such curve, though single readings can be large; an effect the other way counts as inactive or inconclusive. Potency is read from the fitted curve at half-maximal effect.
SMILES,HepG2 tox,HT1080 IDH1KD tx,TGFb inhibitor,HT1080-NT tox,ATXN2 expr inh,ATXN viability
Cc1ccc(NC(=O)CC2Nc3cccc4cccc(c34)NC2=O)cc1 (stereo not given),-28%,x,11µM*,x,x,x
Cc1nnc(NC(=O)c2nc(S(=O)(=O)Cc3ccccc3)ncc2Cl)s1,-130%,21µM*,u,15µM*,u,32µM*
CC(=O)Nc1csc2ccccc12,12%,-4%,4%,-3%,x,i
Cc1cc(C)c(C)c(OC(=O)c2sc(Cl)nc2C)c1,1%,-21%,0%,-10%,20µM*,22µM*
O=C(NCC1(N2CCCCC2)CCCC1)c1cnn(-c2nccc(-c3cccs3)n2)c1C1CC1,x,x,x,x,x,i
COc1ccccc1-c1c(-c2ccc(OCC(=O)NN)cc2O)n[nH]c1C(F)(F)F,-27%,-4%,-14%,-6%,0%,i
CCC(=O)N1CCN(c2ccc(NC(=O)c3ccc([N+](=O)[O-])o3)cc2)CC1,-45%,5.2µM*,u,6.5µM*,23%,i
O=C(c1cc(-c2ccccc2)nc2ccccc12)N1CCN(c2ccccn2)CC1,-16%,-12%,-16%,-1%,18%,i
CCCn1c(=O)n(-c2ccccc2)c(=O)c2sc3ccccc3c21,-21%,x,-27%,x,0%,i
CC(=O)OC(/C(O)=C(\C#N)c1nc2ccccc2[nH]1)c1ccccc1 (stereo not given),-18%,u,-10%,8.9µM*,-28%,i
COc1ccc(/C=N/NC(=O)c2cccc3ccccc23)c(OC)c1OC,-10%,16µM*,-11%,u,-11%,i
Cc1ccccc1N1C(=O)C(Oc2ccc(Cl)cc2)C1CNCCCOC(C)C (stereo not given),-10%,16µM*,u,16µM*,-39%,i
CC(C)c1ccc(-c2noc(SCC(=O)N3CCCCC3)n2)cc1,-14%,x,1%,x,0%,u
C=C1CC(COc2ccc3c(C)c(Cl)c(=O)oc3c2)(c2ccccc2)OC1=O (stereo not given),-99%,6.5µM*,u,16µM*,u,x
Cc1oc2c(C)c(O)ccc2c(=O)c1-c1cnn(-c2ccccc2)c1,-73%,2%,u,8%,-6%,i
Oc1c(CN2CCOCC2)ccc2ccccc12,-1%,-14%,1%,-8%,3%,i
O=C(Nc1ccc(Br)cc1Cl)c1cnn2c1NC(=C1CC1)C=C2C(F)F,-16%,x,6%,x,x,x
O=C[C@H](O)[C@@H](O)[C@H](O[C@H]1O[C@H](CO)[C@@H](O[C@H]2O[C@H](CO)[C@@H](O)[C@H](O)[C@H]2O)[C@H](O)[C@H]1O)[C@H](O)CO,x,x,x,x,x,i
O=C(Nc1ccc(N2CCN(Cc3ccccc3F)CC2)cc1)c1ccc([N+](=O)[O-])o1,-47%,-6%,u,15µM*,-4%,i
Cc1cnc(C)c(Nc2nc(C(N)Cc3ccc(F)cc3)cs2)n1 (stereo not given),-107%,u,u,21µM*,u,u
COc1ccc2nc(C)cc(Nc3ccccc3OC)c2c1,-46%,-10%,-6%,-5%,x,i
CC(C)(O)C#Cc1ccc(C(=O)Nc2ccc3c(c2)OCO3)s1,-3%,7.3µM*,0%,u,5%,i
CN(C)c1ccc(N/C=C/C(=O)c2ccccc2)cc1,-21%,u,11%,8.9µM*,u,i
O=c1c2ccccc2sn1-c1cc(S(=O)(=O)N2CCOCC2)ccc1N1CCCC1,-9%,u,-27%,u,-12%,i
CC1CCN(S(=O)(=O)c2ccc3nc(NCc4ccc(N(C)C)cc4)ccc3c2)CC1,-12%,x,u,x,u,u
SMILES,HepG2 tox,HT1080 IDH1KD tx,TGFb inhibitor,HT1080-NT tox,ATXN2 expr inh,ATXN viability
CC(C)CCNC(=O)[C@@H](c1ccccc1)N1Cc2ccccc2C1=O,-11%,x,-28%,x,13%,i
Cc1ccc(/C=N/NC(=O)c2cc(-c3cccnc3)nc3ccccc23)cc1,3%,1.3µM*,u,1.5µM*,-23%,i
COCCc1ncc(CN2CCCC(C(=O)Nc3cccc(-c4cccc(C)c4)c3)C2)cn1 (stereo not given),-29%,u,-15%,u,-28%,i
O=C(Nc1ccc(Cl)cc1Cl)[C@@H]1CC=C[C@@H]2CCN(Cc3ccccc3)C(=O)[C@@H]21,0%,x,-24%,x,x,x
O=C(Nc1cccc(Br)c1)Nc1nc2c(s1)CCCCCC2,-18%,x,11µM*,x,-28%,u
COc1cc(N2CCC(N3CCN(C)CC3)CC2)ccc1Nc1ncc(Cl)c(Nc2ccccc2S(=O)(=O)C(C)C)n1,x,x,x,x,19µM*,x
O=c1cc(-c2ccccc2)nc(Cc2c(Cl)cccc2Cl)[nH]1,3%,12%,0%,13%,7%,i
COc1ccc(Nc2cc(C)c3cc(NC(=O)COc4cccc(C)c4)ccc3n2)cc1,-34%,x,u,x,u,u
O=C1C(=Cc2ccccc2[N+](=O)[O-])Cc2ccccc21,18µM*,u,13µM*,u,x,u
O=C(N/N=C\c1ccc([N+](=O)[O-])s1)c1cncc(Br)c1,3.5µM*,6.5µM*,6.3µM*,u,10µM*,28µM*
Cc1cccc(C)c1N/C=C/c1onc(C)c1[N+](=O)[O-],2%,2%,18%,-5%,-8%,i
Nc1ccccc1Nc1ccccc1,20µM*,-8%,u,-3%,-2%,i
S=C1SCN(Cc2ccccc2)CN1Cc1ccccc1,-52%,8%,u,9%,-18%,i
O=C(CNCCC1=CCCCC1)Nc1ccc(N2CCCCCC2)cc1,-108%,u,16µM*,u,u,x
CC(C)CC(N)c1csc(Nc2ccc(C(F)(F)F)cn2)n1 (stereo not given),18µM*,u,u,18µM*,u,u
COCCCNCC1C(Oc2ccc(Cl)cc2)C(=O)N1c1ccccc1C (stereo not given),2%,-12%,4%,-29%,-36%,i
O=[N+]([O-])C(/C=C(\Cl)[N+](=O)[O-])=C1N(Cc2ccc(Cl)nc2)CCN1Cc1ccc(Cl)nc1,20µM*,u,u,u,-12%,i
COc1ccccc1C(=O)N(Cc1cc2cccc(C)c2nc1N1CCC(O)CC1)C1CC1,x,x,x,x,x,i
CCN(CC)CCNC(=O)c1[nH]c2ccccc2c1Sc1ccc(Cl)cc1,14µM*,x,u,x,u,x
Cc1cnc(C)c(Nc2nc(C(N)Cc3ccc(Cl)cc3)cs2)n1 (stereo not given),-106%,23µM*,18µM*,18µM*,u,i
